Laboratory results from article PMC5700166.

Tests used:
Test in all cases: protein-binding microarray (PBM); PBM: ~300 nM protein, 6 mM HEPES pH 7.8, 80 mM KCl, 0.5 mM EDTA, 0.5 mM EGTA, 6% glycerol, 35 ng/ul poly-dIdC, 1% milk, 1 h, room temperature; Ap Aiptasia and Nv Nematostella (sea anemones) / Co Capsaspora / Aq Amphimedon (sponge) / Dm Drosophila / Hu human; RHD is the Rel homology domain; high values mean tight binding
Details in all cases: dsDNA, one strand shown
GST-Ap-NF-kB RHD = biological target: T1, GST-Ap-NF-kB RHD (Exaiptasia pallida (Aiptasia), UniProt A0A913YAJ5 2-422)
T1 sequence: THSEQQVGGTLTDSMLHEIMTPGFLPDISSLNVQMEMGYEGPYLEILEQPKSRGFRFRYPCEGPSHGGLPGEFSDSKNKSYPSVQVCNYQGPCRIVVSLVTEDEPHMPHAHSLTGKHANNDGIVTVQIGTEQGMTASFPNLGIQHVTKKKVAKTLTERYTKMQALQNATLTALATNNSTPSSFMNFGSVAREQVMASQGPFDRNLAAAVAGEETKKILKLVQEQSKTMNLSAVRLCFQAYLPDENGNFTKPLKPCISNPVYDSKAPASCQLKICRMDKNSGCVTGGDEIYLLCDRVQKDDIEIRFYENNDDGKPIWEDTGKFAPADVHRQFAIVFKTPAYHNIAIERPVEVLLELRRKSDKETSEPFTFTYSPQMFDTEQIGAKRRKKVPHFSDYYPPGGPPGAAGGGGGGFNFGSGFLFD

[1] = biological target: T2, GST-Nv-NF-kB (Cys allele) (Nematostella vectensis, UniProt E5G601 2-411)
T2 sequence: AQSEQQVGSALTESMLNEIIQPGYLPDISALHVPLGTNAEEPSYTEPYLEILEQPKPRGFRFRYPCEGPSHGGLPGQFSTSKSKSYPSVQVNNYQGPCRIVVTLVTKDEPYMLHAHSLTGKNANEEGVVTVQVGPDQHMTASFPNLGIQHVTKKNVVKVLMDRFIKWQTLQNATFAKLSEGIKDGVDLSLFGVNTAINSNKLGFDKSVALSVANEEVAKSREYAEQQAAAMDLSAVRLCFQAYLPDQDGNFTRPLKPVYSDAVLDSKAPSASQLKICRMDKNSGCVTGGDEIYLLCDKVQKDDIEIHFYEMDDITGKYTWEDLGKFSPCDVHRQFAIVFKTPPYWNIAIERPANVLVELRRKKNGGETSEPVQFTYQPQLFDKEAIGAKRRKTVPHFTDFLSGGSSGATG

GST-Co-NF-kB = biological target: T3, GST-Co-NF-kB (Capsaspora owczarzaki, UniProt F1ARL5 200-546)
T3 sequence: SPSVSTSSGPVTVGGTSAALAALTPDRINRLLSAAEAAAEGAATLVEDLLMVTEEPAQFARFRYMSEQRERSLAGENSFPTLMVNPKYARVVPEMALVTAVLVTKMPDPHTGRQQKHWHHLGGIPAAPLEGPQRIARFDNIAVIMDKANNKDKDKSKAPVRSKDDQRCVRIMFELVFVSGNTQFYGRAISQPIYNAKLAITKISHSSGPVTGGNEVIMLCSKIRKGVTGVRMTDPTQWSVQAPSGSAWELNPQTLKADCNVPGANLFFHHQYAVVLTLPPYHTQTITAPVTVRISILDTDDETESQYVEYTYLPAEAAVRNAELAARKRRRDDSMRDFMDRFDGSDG

GST-Dm-Relish = biological target: T4, GST-Dm-Relish (Drosophila melanogaster, UniProt Q94527 99-473)
T4 sequence: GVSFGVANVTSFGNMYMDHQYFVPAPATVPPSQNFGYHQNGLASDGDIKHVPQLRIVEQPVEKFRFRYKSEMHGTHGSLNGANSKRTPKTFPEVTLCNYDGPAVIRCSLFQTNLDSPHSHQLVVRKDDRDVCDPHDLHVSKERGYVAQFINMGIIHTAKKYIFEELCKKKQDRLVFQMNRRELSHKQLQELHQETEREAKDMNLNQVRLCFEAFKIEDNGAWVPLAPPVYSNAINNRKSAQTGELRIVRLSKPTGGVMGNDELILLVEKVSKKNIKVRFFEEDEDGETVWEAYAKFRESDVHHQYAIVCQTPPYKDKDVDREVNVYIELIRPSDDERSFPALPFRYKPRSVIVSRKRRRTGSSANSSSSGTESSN

GST-Aq-NF-kB = biological target: T5, GST-Aq-NF-kB (Amphimedon queenslandica, UniProt A9Y5G7 2-389)
T5 sequence: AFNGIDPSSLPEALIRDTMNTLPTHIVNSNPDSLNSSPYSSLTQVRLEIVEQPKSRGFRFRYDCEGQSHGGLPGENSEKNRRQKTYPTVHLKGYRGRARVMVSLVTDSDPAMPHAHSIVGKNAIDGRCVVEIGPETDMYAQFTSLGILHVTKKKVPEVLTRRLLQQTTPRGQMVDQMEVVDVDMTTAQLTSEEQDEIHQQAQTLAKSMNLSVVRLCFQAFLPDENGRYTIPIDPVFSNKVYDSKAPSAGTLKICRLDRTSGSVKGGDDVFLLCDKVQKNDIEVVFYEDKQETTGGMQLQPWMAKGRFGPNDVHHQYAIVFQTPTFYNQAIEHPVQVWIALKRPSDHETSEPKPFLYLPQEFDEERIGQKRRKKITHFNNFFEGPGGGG

Sequence | binding signal (GST-Ap-NF-kB RHD) [z-score] | binding signal [1] [z-score] | binding signal (GST-Co-NF-kB) [z-score] | binding signal (GST-Dm-Relish) [z-score] | binding signal (GST-Aq-NF-kB) [z-score]
CCGATTAACATCAGGACGTTCCCTGATGTTAATCGGGTCTTGATTCGCTTGACGCTGCTG | 2.27 | 2.22 | 1.01 | 1.51 | 5.14
CCGATTAACATCACCAAAATCCCTGATGTTAATCGGGTCTTGATTCGCTTGACGCTGCTG | 3.22 | 2.45 | 1.36 | 5.42 | 2.86
CCGATTAACATCAGGGGGATCACTGATGTTAATCGGGTCTTGATTCGCTTGACGCTGCTG | 5.55 | 4.61 | 5.17 | 9.4 | 5.38
CCGATTAACATCAGGGGGTAGAATGATGTTAATCGGGTCTTGATTCGCTTGACGCTGCTG | 4.45 | 2.63 | 7.1 | 2.13 | 3.38
CCGATTAACATCAGGGAGATTTGTGATGTTAATCGGGTCTTGATTCGCTTGACGCTGCTG | 3.21 | 4.56 | 2.54 | 1.8 | 4.63
CCGATTAACATCAGGGAATTGTATGATGTTAATCGGGTCTTGATTCGCTTGACGCTGCTG | 2.85 | 4.78 | 3.1 | 1.21 | 4.7
CCGATTAACATCAGGGGGCGCACTGATGTTAATCGGGTCTTGATTCGCTTGACGCTGCTG | 3.71 | 3.04 | 2.37 | 4.13 | 4.79
CCGATTAACATCAGAACTTTCCCTGATGTTAATCGGGTCTTGATTCGCTTGACGCTGCTG | 4.2 | 6.87 | 3.78 | 2.67 | 7.19
CCGATTAACATCAGGGAACCCCATGATGTTAATCGGGTCTTGATTCGCTTGACGCTGCTG | 3.95 | 2.07 | 1.54 | 10.5 | 4.59
CCGATTAACATCAAATAGCCCCCTGATGTTAATCGGGTCTTGATTCGCTTGACGCTGCTG | 5.01 | 4.8 | 2.9 | 4.26 | 5.62
CCGATTAACATCAAAACAGCCCCTGATGTTAATCGGGTCTTGATTCGCTTGACGCTGCTG | 3.58 | 4.9 | 1.71 | 3.31 | 5.54
CCGATTAACATCAAAATTCCCATTGATGTTAATCGGGTCTTGATTCGCTTGACGCTGCTG | 3.68 | 6.03 | 3.56 | 6.03 | 4.99
CCGATTAACATCAGGAGTTACCCTGATGTTAATCGGGTCTTGATTCGCTTGACGCTGCTG | 2.75 | 3.81 | 2.23 | 5.11 | 6.71
CCGATTAACATCAAAAACTCCCATGATGTTAATCGGGTCTTGATTCGCTTGACGCTGCTG | 4.22 | 5.15 | 2.58 | 5.66 | 5.3
CCGATTAACATCACAACACCCCCTGATGTTAATCGGGTCTTGATTCGCTTGACGCTGCTG | 5.03 | 3.99 | 3.14 | 4.4 | 4.65
CCGATTAACATCACAAAACTCCCTGATGTTAATCGGGTCTTGATTCGCTTGACGCTGCTG | 4.94 | 6.58 | 2.13 | 5.41 | 6.32
CCGATTAACATCAGGCTTTCCCATGATGTTAATCGGGTCTTGATTCGCTTGACGCTGCTG | 1.49 | 2.94 | 2.07 | 2.07 | 2.88
CCGATTAACATCACCCAGGGAAATGATGTTAATCGGGTCTTGATTCGCTTGACGCTGCTG | 1.54 | 2.66 | 2.73 | 1.46 | 2.69
CCGATTAACATCAAGGCATTCCCTGATGTTAATCGGGTCTTGATTCGCTTGACGCTGCTG | 1.97 | 2.56 | 1.94 | 2.53 | 3.27
CCGATTAACATCAGGGATTACCATGATGTTAATCGGGTCTTGATTCGCTTGACGCTGCTG | 3.4 | 1.46 | 1.11 | 6.01 | 3.67
CCGATTAACATCAGACCTTCCCCTGATGTTAATCGGGTCTTGATTCGCTTGACGCTGCTG | 4.8 | 4.93 | 4.12 | 4.54 | 5.13
CCGATTAACATCAGGACTGTCCCTGATGTTAATCGGGTCTTGATTCGCTTGACGCTGCTG | 4.85 | 5.38 | 1.21 | 3.04 | 7.35
CCGATTAACATCAGGGGGGGTACTGATGTTAATCGGGTCTTGATTCGCTTGACGCTGCTG | 5.04 | 3.45 | 4.54 | 5.04 | 4.67
CCGATTAACATCAGGGGGTAATATGATGTTAATCGGGTCTTGATTCGCTTGACGCTGCTG | 4.99 | 4.47 | 6.77 | 2.66 | 4.45
CCGATTAACATCAAATTCCCTCGTGATGTTAATCGGGTCTTGATTCGCTTGACGCTGCTG | 3.11 | 4.96 | 2.32 | 3.26 | 4.09
CCGATTAACATCAGGGCAGCCCCTGATGTTAATCGGGTCTTGATTCGCTTGACGCTGCTG | 4.41 | 4.88 | 1.25 | 4.16 | 7.43
CCGATTAACATCAGGATGTTCCCTGATGTTAATCGGGTCTTGATTCGCTTGACGCTGCTG | 2.3 | 1.77 | 1.42 | 1.99 | 4.33
CCGATTAACATCAGATACCCCCCTGATGTTAATCGGGTCTTGATTCGCTTGACGCTGCTG | 6.55 | 4.3 | 4.8 | 3.94 | 4.46
